The source made the active and inactive calls. Calls follow the shape of the dose curve; as a rule, active = well fitted curve in the direction sought with a large enough effect; inactive = no such curve, though single readings can be large or run the other way.
biological target: Alpha-galactosidase (Coffea arabica) (UniProt Q42656); assay: Counterscreen for Glucocerebrosidase Inhibitors: qHTS Assay for Coffee Bean alpha-Galactosidase at pH 5.9 (AID 998); conditions: coffee bean alpha-galactosidase enzyme assay; series mostly up to 76.9 µM; activity, negative = inhibition: at the top concentration;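 also: plate controls were uninhibited enzyme for no effect and no-enzyme basal signal for full effect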
From the text: NIH Chemical Genomics Center [NCGC]
NIH Molecular Libraries Screening Centers Network [MLSCN]
PI Name: Zheng, Wei [NIH]
Alpha-galactosidase is a homodimeric glycoprotein that hydrolyzes the terminal alpha-galactosyl moieties from glycolipids and glycoproteins. Deficiency of this enzyme results in Fabry Disease with progressive accumulation of globotriaosylceramide and other glycosphingolipids in vascular endothelial cells that causes renal failure, myocardial infarction and stroke, and premature death in patients. It has reported that the improper folding and trafficking of alpha-galactosidase resulted from the genetic mutations may account for a significant numbers of Fabry patients. […] We optimized this coffee bean alpha-galactosidase assay in 1536-well plate format as a counter-screen assay for identifying the selective small molecule inhibitors of other lysosomal enzymes.
NCGC Assay Protocol Summary:
This is a fluorogenic enzyme assay with 4-Methylumbelliferyl alpha-D-galactopyranoside as the substrate and green coffee bean […] (from Sigma-Aldrich) as the enzyme preparation. Upon the hydrolysis of this fluorogenic substrate, the resulting product, […]. 4-Methyllumbelliferone, can be excited at 365 nm and emits at 440 nm which can be detected by a standard fluorescence plate reader. Data were normalized to the controls for basal activity (without enzyme) and 100% activity (with enzyme). In the AC50 values were determined from concentration-response data modeled with the standard Hill equation.
Assay buffer: 50 mM citric acid, 0.005% Tween-20, pH 5.9. (pH 5.9 is an optimal condition for this enzyme assay.)
1536-well assay protocol for the coffee bean alpha-galactosidase:
(1) Add 2 ul/well of enzyme (2 nM final)
(2) Add 23 nL compounds in DMSO solution. The final titration was 0.7 nM to 77 uM.
(3) Add 1 ul of substrate (80 uM final)
(4) Incubate at room temperature for 20 min.
(5) Add 2 ul stop solution (1M NaOH and 1M Glycine mixture, pH 10)
(6) Detect the assay plate in a ViewLux plate reader (PerkinElmer) with Ex=365 nm and Em=440nm.
Keywords: Alpha-galactosidase, Fabry Disease, pharmacological chaperone, chaperone therapy, high throughput screening, alpha-galactosidase inhibitor, MLSMR, MLSCN, NIH Roadmap, qHTS and NCGC

Sequence of Alpha-galactosidase (Coffea arabica) (Q42656 whole entry, looked up): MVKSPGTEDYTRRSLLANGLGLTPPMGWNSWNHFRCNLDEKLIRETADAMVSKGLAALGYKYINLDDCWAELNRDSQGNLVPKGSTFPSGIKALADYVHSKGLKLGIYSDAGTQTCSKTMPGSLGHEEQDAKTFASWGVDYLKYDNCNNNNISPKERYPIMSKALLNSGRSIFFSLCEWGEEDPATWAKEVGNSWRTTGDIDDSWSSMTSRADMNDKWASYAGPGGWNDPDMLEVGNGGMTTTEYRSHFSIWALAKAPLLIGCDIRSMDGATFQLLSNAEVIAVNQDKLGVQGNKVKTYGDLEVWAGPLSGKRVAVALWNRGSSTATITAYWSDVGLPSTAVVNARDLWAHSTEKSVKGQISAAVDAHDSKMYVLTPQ

Row | SMILES | activity, negative = inhibition | outcome
1 | CN(CCOc1ccc(C[C@H](Nc2ccccc2C(=O)c2ccccc2)C(=O)O)cc1)c1ccccn1 | -7.31% (inactive) | 
2 | NC(N)=NN=Cc1c(Cl)cccc1Cl | -0.289% (inactive) | 
3 | CNC(=O)Oc1ccc2c(c1)[C@@]1(C)CCN(C)[C@@H]1N2C | 2.54% (inactive) | 
4 | CC(C)=CCC/C(C)=C/CC/C(C)=C/CSc1ccccc1C(=O)O | -1.97% (inactive) | 
5 | CC(C)C[C@H]1C(=O)N2CCC[C@@H]2[C@]2(O)O[C@](NC(=O)[C@H]3C=C4c5cccc6[nH]c(Br)c(c56)C[C@H]4N(C)C3)(C(C)C)C(=O)N12 | -6.74% (inactive) | 
6 | COc1cc(OC)c(/C=C2/C(=O)Nc3ccccc32)c(OC)c1 | -0.487% (inactive) | 
7 | C[C@H]1OC[C@@H](C[N+](C)(C)C)O1 | 4.16% (inactive) | 
8 | C[C@@](Cc1ccc(O)c(O)c1)(NN)C(=O)O | -1.66% (inactive) | 
9 | COc1cc(C=C(C#N)C#N)cc(O)c1O | -0.364% (inactive) | 
10 | NCC#Cc1ccccc1 | -2.15% (inactive) | 
11 | NC[C@H](O)c1ccc(O)cc1 | -1.79% (inactive) | 
12 | NNCc1cccc(O)c1 | -0.6% (inactive) | 
13 | O=C(OC1CCN(CCCl)CC1)C(c1ccccc1)c1ccccc1 | 0.305% (inactive) | 
14 | CC[C@@]1(c2ccc(N)cc2)CCC(=O)NC1=O | 0.598% (inactive) | 
15 | C#CCN(C)[C@@H](C)Cc1ccccc1 | -0.6% (inactive) | 
16 | CN1CC[C@]2(C)c3cc(O)ccc3N(C)[C@@H]12 | -0.178% (inactive) | 
17 | CS(=N)(=O)CC[C@@H](N)C(=O)O (stereo partly drawn) | 0.256% (inactive) | 

Row | SMILES | activity, negative = inhibition | outcome
18 | COc1ccc2c(c1OC)C(=O)O[C@H]2[C@H]1c2cc3c(cc2CCN1C)OCO3 | 2.27% (inactive) | 
19 | CC(C)N(CC[C@@](C(N)=O)(c1ccccc1)c1ccccn1)C(C)C |  | inactive
20 | CC[C@H]1C(=O)OC[C@H]1Cc1cncn1C |  | inactive
21 | S=C(S)N1CCCC1 | -0.324% (inactive) | 
22 | C[N+]1(C)[C@@H]2CC[C@H]1CC(OC(=O)[C@@H](CO)c1ccccc1)C2 (stereo partly drawn) |  | inactive
23 | COc1cc([C@H]2c3cc4c(cc3[C@@H](O)[C@@H]3COC(=O)[C@H]23)OCO4)cc(OC)c1OC | 0.89% (inactive) | 
24 | C[C@]12CC[C@H](O)C[C@@H]1CC[C@H]1[C@H]2CC[C@]2(C)C(=O)CC[C@@H]12 | -1.55% (inactive) | 
25 | CCCCN1C2CCC1CC(OC(c1ccc(F)cc1)c1ccc(F)cc1)C2 (stereo not drawn) | -5.76% (inactive) | 
26 | Cc1cc(N)c2ccccc2[n+]1CCCCCCCCCC[n+]1c(C)cc(N)c2ccccc21 | -3.88% (inactive) | 
27 | CCc1c(C(=O)OC)ncc2[nH]c3cc(OC)c(OC)cc3c12 | -3.25% (inactive) | 
28 | COc1ccc(OC)c([C@H](O)[C@H](C)N)c1 | 2.76% (inactive) | 
29 | C[C@H](NC(C)(C)C)C(=O)c1cccc(Cl)c1 | -0.986% (inactive) | 
30 | CC[N+](C)(C)Cc1ccccc1Br | -1.5% (inactive) | 
31 | N#C/C(=C\c1ccc(O)c(O)c1)C(N)=S | -3.64% (inactive) | 
32 | CCCN(CCC)C(=O)Cc1c(-c2ccc(Cl)cc2)nc2c(Cl)cc(Cl)cn12 | -1.15% (inactive) | 
33 | CCCCCCC(C)(C)c1ccc([C@@H]2C[C@H](O)CC[C@@H]2CCCO)c(O)c1 | 0.206% (inactive) | 

Reference: PubChem BioAssay (NCATS)
